# From PubChem BioAssay
# Compounds with a hit are over-represented: about 21% of the library has one in this group of screens.
# CYP2C19 inh – inhibitors of human CYP2C19; P33261; CYP2C19 Supersomes, luciferin-H EGE luminescence, 30 min; inhibition, % at 5 µM; 96,000 tested, 21% active; AID 778;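 active = CYP2C19 inhibition above a set limit at 5 µM in the primary screen, cut at about 50% in these data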;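 also: plate controls were negative control wells for no effect and 2.5 mM tranylcypromine positive control for full effect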
# CYP2C9 act – activators of human CYP2C9 | P11712 | recombinant CYP2C9, luciferin-H conversion, luminescence; stronger effect = higher value; factor 1 = untreated enzyme, 0 = blocked | activation factor at 5 µM | 96,000 tested, 1.4% active | AID 1024;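 active = activation factor of 2 or more for CYP2C9 at a 5 µM dose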;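 also: 0 = sulfaphenazole-blocked wells and 1 = vehicle-only wells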
# Target sequence (P11712 whole entry, looked up): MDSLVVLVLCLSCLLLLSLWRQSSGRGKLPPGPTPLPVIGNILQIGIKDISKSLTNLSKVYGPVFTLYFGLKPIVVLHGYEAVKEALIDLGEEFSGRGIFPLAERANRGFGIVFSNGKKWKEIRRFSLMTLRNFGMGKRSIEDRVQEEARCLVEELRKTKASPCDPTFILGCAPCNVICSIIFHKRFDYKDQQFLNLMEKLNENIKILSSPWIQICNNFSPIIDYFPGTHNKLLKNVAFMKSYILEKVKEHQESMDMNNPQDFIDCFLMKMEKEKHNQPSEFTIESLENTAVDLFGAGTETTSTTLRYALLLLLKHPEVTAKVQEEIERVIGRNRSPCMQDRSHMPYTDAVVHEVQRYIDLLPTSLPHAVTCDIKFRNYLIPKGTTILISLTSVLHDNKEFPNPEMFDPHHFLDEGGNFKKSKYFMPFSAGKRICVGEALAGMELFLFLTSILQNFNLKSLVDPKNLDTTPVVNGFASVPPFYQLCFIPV
# CYP2C9 inh – human CYP2C9 inhibition. 96,000 tested, 20% active. CYP2C9 Supersomes, luciferin-H conversion, luminescence. P11712. inhibition, % at 5 µM. AID 777;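 active = blocking of liver enzyme CYP2C9 beyond about 50% at 5 µM, limit read from the data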
# MRP-1 activ – activators of MRP-1; H69AR cells + doxorubicin, viability rescue, CellTiter-Glo; viability increase, % at 10 µM; 140,000 tested, 0.61% active; AID 799;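 active = viability gain under doxorubicin at or above a set limit, the compound median plus 3 SD, cut at about 4.7% in these data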;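 also: MRP-1 overexpressing cells given doxorubicin 25 µM after compound pretreatment; 18-22 h compound pretreatment then 72 h with doxorubicin before readout; 0% = doxorubicin-only wells and 100% = vehicle-treated cells without doxorubicin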
# CYP2C19 activ – activators of human cytochrome P450 2C19 | recombinant CYP2C19, luciferin-H EGE luminescence; stronger effect = higher value; 0 = fully inhibited enzyme, 1 = untreated enzyme | activation factor at 5 µM | 96,000 tested, under 10 active | AID 1025;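 active = activation factor of at least 2 at 5 µM in the primary screen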;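 also: 0 = wells with 2.5 mM tranylcypromine and 1 = vehicle-only wells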
# MRP reversal – MRP-mediated drug resistance reversal; 85,000 tested, 0.04% active; AID 602; differential viability (reversal), % at 10 µM; H69AR cells + 2 uM doxorubicin, CellTiter-Glo, 72 h;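 active = viability drop by adding the cancer drug above about 55%, with treated viability meeting a 40% cutoff, limit read from the data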;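 also: viability without doxorubicin minus viability with 2 µM doxorubicin for each compound; larger differential means the compound sensitizes cells more to doxorubicin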
# Active calls of the source: *; . = not tested or not shown.
SMILES,CYP2C19 inh,CYP2C9 act,CYP2C9 inh,MRP-1 activ,CYP2C19 activ,MRP reversal
Cc1cc2nnc(SCC(=O)OC(C)C)n2c2ccccc12,24,2.6*,-160,-3,0.8,-14
COCCNC(=O)c1ccccc1-c1nc(-c2ccccc2OC)no1,11,0.8,19,-2,0.9,9
CC(=O)Nc1ccc(C(=O)OCC(=O)N(Cc2ccccc2)C(C)(C)C)cc1,79*,0.3,71*,0,0.2,.
Cc1ccc(S(=O)(=O)N(CC(=O)NCCC2=CCCCC2)Cc2ccccc2F)cc1,22,0.5,52*,-1,0.8,.
Cc1oc(C(=O)O)cc1COc1ccc2c3c(c(=O)oc2c1C)CCC3,-6,1.3,-34,-1,1.1,0
O=C1NCC(c2ccccc2)C1C(=O)N/N=C\c1ccc(-c2ccc(Cl)c(Cl)c2)o1 (stereo unspecified),26,0.3,67*,0,0.7,-6
CC(=O)c1ccc(NC(=S)NC(=O)c2c(Cl)c(C)nn2C)cc1,.,.,.,-1,.,.
CCn1c(SCC(=O)Nc2ccc3c(c2)oc2ccccc23)nnc1-c1ccc(N)cc1,31,0.2,78*,-5,0.7,5
Cc1cccc(N2CCN(C(=O)CCCSc3nc4ccccc4[nH]3)CC2)c1C,42,0.6,44,0,0.6,8
C=CCNCCCCOc1ccc(OCC)cc1,1,1,4,-3,1,12
c1ccc2c(c1)ncn2-c1ccc(-c2ccnc(-c3ccncc3)n2)cc1,86*,0.1,87*,-4,0.1,.
COCCCNC(=O)CC(NS(=O)(=O)c1ccc(Cl)cc1)c1ccco1 (stereo unspecified),61*,0.5,52*,-1,0.4,11
CC(C(=O)N1CCCc2ccccc21)N1CCN(S(=O)(=O)c2ccccc2F)CC1 (stereo unspecified),46,0.7,32,-1,0.5,-2
CCc1c(C#N)c(SCCC(=O)Nc2cccc(OC)c2)nc2c1C(=O)CC(C)(C)C2,98*,0,98*,-4,0,.
C=CCOC(=O)C1=C(C)Nc2nc3ccccc3n2C1c1ccncc1 (stereo unspecified),62*,0.4,58*,-4,0.4,-17
Cc1ccc2cc(CCNC(=O)c3cccc([N+](=O)[O-])c3)c(=O)[nH]c2c1C,.,.,.,1,.,.
O=c1c(/C=N/O)c(Nc2ccccc2)nc2ccccn12,20,0.5,50*,-2,0.8,-5
Cn1c(Sc2ccc(Br)cc2)c(C=O)c2ccccc21,27,0.5,50,-7,0.7,.
CC12CCC(C(=O)Nc3ccccc3)(C(Br)C1=O)C2(C)C (stereo unspecified),.,.,.,0,.,.
COc1ccc(C(c2nnnn2C2CCCC2)N2CCc3ccccc3C2)cc1OC (stereo unspecified),47,0.7,29,-2,0.5,10
CC1=C(C(=O)NCc2ccco2)C2(CCC(C)CC2)OC1=O (stereo unspecified),13,1,1,-4,0.9,6
Cc1ccc(NC(=O)c2ccccc2NS(=O)(=O)c2ccc(Cl)s2)cc1,.,.,.,-3,.,.
Cc1c(-c2ccccc2)sc(N)c1C(=O)N1CCOCC1,88*,0.1,86*,0,0.1,12
CCOc1ccc(Nc2c3c(nc4ncnn24)CC(C)CC3)cc1 (stereo unspecified),52*,0.6,37,-1,0.5,.
CCCCc1ccc(C2C(C#N)=C(N)SC(N)=C2C#N)s1,68*,0,99*,-2,0.3,-2
SMILES,CYP2C19 inh,CYP2C9 act,CYP2C9 inh,MRP-1 activ,CYP2C19 activ,MRP reversal
CCN(CC)C(=O)CC(c1ccc(F)cc1)c1ccc(OC)cc1 (stereo unspecified),.,.,.,-1,.,.
CCOC(=O)C1CCCN(c2c(NCCN(CC)c3ccccc3)c(=O)c2=O)C1 (stereo unspecified),68*,0.7,27,0,0.3,-2
CC(=O)c1cc(C#N)c(SCc2ccccc2C#N)nc1C,.,.,.,-3,.,-21
Cc1nn(-c2ccccc2)c2c1C(c1c(C)[nH]c(C#N)c1C)C(C#N)=C(N)O2 (stereo unspecified),74*,0.1,87*,-2,0.3,-4
COc1ccc(NC(C)=O)cc1NC(=O)CSc1nnc(-c2ccc(F)cc2)n1N,2,1,5,-2,1,-9
O=C(c1ccncc1)N(Cc1ccco1)Cc1cc2ccccc2[nH]c1=O,99*,0.1,93*,-2,0,8
O=C1CC(O)(C(F)F)Oc2ccc3ccccc3c21 (stereo unspecified),85*,0.4,60*,0,0.2,4
Cc1csc(NC(=O)CSc2nnc(Cn3c(=O)sc4ccccc43)n2-c2ccccc2)n1,-12,0.4,61*,-3,1.1,-30
COc1ccc(C2=Nn3c(nnc3-c3ccccn3)SC2)cc1OC,62*,0.6,36,-2,0.4,3
CC(C)CC(=O)CN1C(=O)C2(OCCO2)c2ccccc21,22,1,-3,-1,0.8,2
O=C(CCn1c(=O)oc2ccccc21)Nc1cccc(Cl)c1,55*,2*,-102,-1,0.4,6
COc1ccc(C(=O)NC(=S)NC(C)C)cc1Br,60*,0.8,18,-5,0.4,.
Cc1cccc(-c2noc(CN(C(=O)C34CC5CC(CC(C5)C3)C4)C(C)C)n2)c1,-6,0.6,38,-1,1.1,7
O=C(CC1C(=O)N(c2ccccc2)C(=O)N1C1CCCCC1)Nc1ccccc1 (stereo unspecified),52*,0.8,18,-2,0.5,13
COc1ccccc1CNC(=O)C1COc2ccccc2O1 (stereo unspecified),99*,1.2,-19,-1,0,1
CCOC(=O)C1=C(C)NC(C)=C(C(=O)OCC)C1,28,0.9,11,-2,0.7,18
CC1CCC(NC(=O)C2CCN(c3cnccn3)CC2)CC1 (stereo unspecified),53*,1.1,-11,0,0.5,-4
CCN(Cc1ccccc1)C(=O)CSc1nc(C)cc(C)c1C#N,62*,1.6,-60,2,0.4,.
CC(=O)C1=C(C)NC(SCC(N)=O)=C(C#N)C1c1cccnc1 (stereo unspecified),4,1,4,-2,1,10
CCOC(=O)C1CC=C(Cl)CC1C(=O)Nc1nccs1 (stereo unspecified),36,0.6,41,3,0.6,-7
Cc1ccc(C(C)C)cc1OCC(=O)N/N=C/c1ccc2c(c1)OCCO2,.,.,.,-3,.,.
CCOC(=O)C1=C(C)NC(C)=C(C(=O)OCC)C1c1cccs1,.,.,.,-2,.,.
O=C(CSc1nc(-c2ccc(F)cc2)cs1)N1CCc2ccccc21,9,0.9,11,0,0.9,.
CCCSc1nnc(-c2ccccc2N)c(=O)[nH]1,6,0.9,8,-1,0.9,12
